# Measurements: PubChem BioAssay (EPA / NIEHS)
# Inconclusive results are not listed. Activity calls are given as the source filed them. The calls were made as follows: active = hit-call score of the fitted dose curve at least 0.9, where 1 is the maximum; inconclusive = response in the unintended direction; inactive = score below 0.9.
# Key:
# [1] = target: human Sirtuin 1 (SIRT1), SIRT1 (gene 23411) (UniProt Q96EB6); assay: NVS_ENZ_hSIRT1: NovaScreen (NVS) Enzymatic Assay for human Sirtuin 1 (SIRT1) (AID 2283219)
# Sequence of human Sirtuin 1 (SIRT1), SIRT1 (gene 23411) (Q96EB6 whole entry, looked up): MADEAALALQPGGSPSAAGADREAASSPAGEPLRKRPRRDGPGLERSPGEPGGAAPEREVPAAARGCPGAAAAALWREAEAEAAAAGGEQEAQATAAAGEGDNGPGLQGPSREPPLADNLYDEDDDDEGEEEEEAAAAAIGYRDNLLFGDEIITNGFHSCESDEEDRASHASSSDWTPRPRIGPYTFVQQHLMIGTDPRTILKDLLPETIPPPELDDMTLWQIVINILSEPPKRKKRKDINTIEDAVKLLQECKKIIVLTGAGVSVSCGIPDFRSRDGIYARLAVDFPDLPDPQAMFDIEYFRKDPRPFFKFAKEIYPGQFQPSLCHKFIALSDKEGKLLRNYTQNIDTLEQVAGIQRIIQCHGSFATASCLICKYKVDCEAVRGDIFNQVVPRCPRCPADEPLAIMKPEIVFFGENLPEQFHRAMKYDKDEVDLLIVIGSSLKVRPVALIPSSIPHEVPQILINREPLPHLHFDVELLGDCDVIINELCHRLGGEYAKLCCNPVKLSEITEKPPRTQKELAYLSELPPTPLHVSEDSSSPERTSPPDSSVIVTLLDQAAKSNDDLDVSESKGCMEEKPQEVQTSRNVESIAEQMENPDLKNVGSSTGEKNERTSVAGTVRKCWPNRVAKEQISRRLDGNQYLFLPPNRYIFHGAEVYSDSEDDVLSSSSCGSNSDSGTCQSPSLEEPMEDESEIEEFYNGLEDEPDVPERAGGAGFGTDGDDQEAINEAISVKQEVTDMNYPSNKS
# Procedure, shortened: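 Cell-free recombinant SIRT1 with a fluorescent substrate; substrate and product separated by electrophoretic mobility shift and read by fluorescence intensity, 1 h after dosing. Primary screen at 25 uM in duplicate; hits re-run in concentration-response up to 50 uM, relative to DMSO.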
# [2] = target: human Protein Tyrosine Phosphatase Non-receptor Type 6 (PTPN6), PTPN6 (gene 5777) (UniProt P29350); assay: NVS_ENZ_hPTPN6: NovaScreen (NVS) Enzymatic Assay for human Protein Tyrosine Phosphatase Non-receptor Type 6 (PTPN6) (AID 2283210)
# Sequence of human Protein Tyrosine Phosphatase Non-receptor Type 6 (PTPN6), PTPN6 (gene 5777) (P29350 whole entry, looked up): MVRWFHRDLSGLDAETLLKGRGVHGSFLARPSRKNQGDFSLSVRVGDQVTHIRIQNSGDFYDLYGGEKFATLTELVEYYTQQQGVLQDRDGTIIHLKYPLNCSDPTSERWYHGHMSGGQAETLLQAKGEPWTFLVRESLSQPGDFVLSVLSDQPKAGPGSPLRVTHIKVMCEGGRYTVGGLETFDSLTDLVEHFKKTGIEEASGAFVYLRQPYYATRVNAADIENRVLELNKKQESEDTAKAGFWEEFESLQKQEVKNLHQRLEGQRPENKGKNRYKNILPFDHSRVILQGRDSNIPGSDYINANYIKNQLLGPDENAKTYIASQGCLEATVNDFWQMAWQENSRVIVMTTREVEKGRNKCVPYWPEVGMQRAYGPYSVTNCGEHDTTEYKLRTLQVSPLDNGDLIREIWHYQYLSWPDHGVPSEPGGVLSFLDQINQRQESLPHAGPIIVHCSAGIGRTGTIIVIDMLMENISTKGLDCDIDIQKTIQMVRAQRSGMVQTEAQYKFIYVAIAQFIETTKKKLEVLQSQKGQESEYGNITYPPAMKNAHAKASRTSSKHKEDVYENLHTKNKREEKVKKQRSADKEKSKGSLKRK
# Procedure, shortened: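 Recombinant human PTPN6 from SF9 cells, enzyme activity followed by fluorescence after mobility-shift separation of substrate and product at 1.33 h. Chemicals first tested at a single 25 uM in duplicate, then confirmed across concentration series; loss of signal relative to DMSO.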
# [3] = target: human Sirtuin 3 (SIRT3), SIRT3 (gene 23410) (UniProt Q9NTG7); assay: NVS_ENZ_hSIRT3: NovaScreen (NVS) Enzymatic Assay for human Sirtuin 3 (SIRT3) (AID 2283222)
# Sequence of human Sirtuin 3 (SIRT3), SIRT3 (gene 23410) (Q9NTG7 whole entry, looked up): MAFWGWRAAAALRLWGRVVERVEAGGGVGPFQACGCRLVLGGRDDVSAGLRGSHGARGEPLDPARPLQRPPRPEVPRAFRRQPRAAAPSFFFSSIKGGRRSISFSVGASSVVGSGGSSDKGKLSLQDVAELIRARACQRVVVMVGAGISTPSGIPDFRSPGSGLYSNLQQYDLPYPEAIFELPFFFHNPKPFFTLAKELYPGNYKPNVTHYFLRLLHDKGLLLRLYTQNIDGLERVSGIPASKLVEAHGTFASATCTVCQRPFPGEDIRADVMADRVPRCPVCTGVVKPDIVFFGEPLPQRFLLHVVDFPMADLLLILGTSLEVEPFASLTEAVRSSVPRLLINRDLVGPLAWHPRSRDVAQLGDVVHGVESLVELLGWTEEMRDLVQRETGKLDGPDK
# Procedure, shortened: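 Cell-free enzyme assay with recombinant protein and fluorescent substrate, product separated by electrophoretic mobility shift; read 1 hour after dosing. Screened in duplicate at 25 uM, then singleton concentration-response up to 50 uM; loss of signal versus DMSO.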
# [4] = target: human Sirtuin 2 (SIRT2), SIRT2 (gene 22933) (UniProt Q8IXJ6); assay: NVS_ENZ_hSIRT2: NovaScreen (NVS) Enzymatic Assay for human Sirtuin 2 (SIRT2) (AID 2283217)
# Procedure, shortened: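 Single-point duplicate screen at 25 uM, then concentration-response (max 50 uM) for chemicals passing threshold. Enzyme activity of recombinant human SIRT2 measured after 1 hr by fluorescence with mobility-shift separation of product; DMSO baseline.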
# [5] = target: human Tropomyosin Receptor Kinase A (TRKA), NTRK1 (gene 4914) (UniProt P04629); assay: NVS_ENZ_hTrkA: NovaScreen (NVS) Enzymatic Assay for human Tropomyosin Receptor Kinase A (TRKA) (AID 2283224)
# Procedure, shortened: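 Compounds were screened at 25 uM in duplicate, then concentration series to a 50 uM top for those meeting threshold (e.g. 30% inhibition). Enzyme was recombinant human TrkA, incubated 1 h. Product formation was quantified by fluorescence after mobility-shift separation.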
# [6] = target: rabbit Imidazoline 2 Central (I2C), CKB (gene 100009085) (UniProt P00567); assay: NVS_ENZ_rabI2C: NovaScreen (NVS) Enzymatic Assay for rabbit Imidazoline 2 Central (I2C) (AID 2283228)
# Sequence of rabbit Imidazoline 2 Central (I2C), CKB (gene 100009085) (P00567 whole entry, looked up): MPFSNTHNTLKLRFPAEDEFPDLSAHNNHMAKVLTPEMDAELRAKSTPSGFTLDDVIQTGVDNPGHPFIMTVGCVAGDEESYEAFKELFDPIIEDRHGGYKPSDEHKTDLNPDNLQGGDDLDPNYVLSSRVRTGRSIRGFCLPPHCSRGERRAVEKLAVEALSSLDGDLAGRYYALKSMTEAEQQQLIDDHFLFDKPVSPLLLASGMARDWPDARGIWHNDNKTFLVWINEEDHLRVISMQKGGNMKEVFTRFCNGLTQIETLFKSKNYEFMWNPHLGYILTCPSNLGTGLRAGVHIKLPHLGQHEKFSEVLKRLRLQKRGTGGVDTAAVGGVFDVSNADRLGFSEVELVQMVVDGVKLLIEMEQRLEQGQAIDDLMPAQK
# Procedure, shortened: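 Rabbit brain membranes, cell-free; readout by filter-based scintillation counting 1.5 hours after dosing, loss of signal vs DMSO. Initial duplicate test at 25 uM, then concentration-response with 50 uM top concentration.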
# [7] = target: sheep Cyclooxygenase-1 (Cox1), PTGS1 (gene 443551) (UniProt P05979); assay: NVS_ENZ_oCOX1: NovaScreen (NVS) Enzymatic Assay for sheep Cyclooxygenase-1 (Cox1) (AID 2283239);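 also: actives reduce cyclooxygenase activity so potencies are for inhibitors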
# Procedure, shortened: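 Tested in duplicate at 25 uM, then in concentration series if active, against seminal vesicle extract from sheep. Enzyme activity was measured colorimetrically at 0.66 hour and normalised to DMSO.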
# [8] = target: human Rho Associated Coiled-coil Containing Protein Kinase 1 (ROCK1), ROCK1 (gene 6093) (UniProt Q13464); assay: NVS_ENZ_hROCK1: NovaScreen (NVS) Enzymatic Assay for human Rho Associated Coiled-coil Containing Protein Kinase 1 (ROCK1) (AID 2283214)
# Procedure, shortened: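 Compounds first run in duplicate at 25 uM against recombinant human ROCK1, then followed in concentration series. Kinase activity was read 1 h post-dosing by fluorescence with mobility-shift separation, as signal loss relative to DMSO.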
# [9] = target: human Vascular Endothelial Growth Factor Receptor 1 (VEGFR1), FLT1 (gene 2321) (UniProt P17948); assay: NVS_ENZ_hVEGFR1: NovaScreen (NVS) Enzymatic Assay for human Vascular Endothelial Growth Factor Receptor 1 (VEGFR1) (AID 2283226)
# Sequence of human Vascular Endothelial Growth Factor Receptor 1 (VEGFR1), FLT1 (gene 2321) (P17948 whole entry, looked up): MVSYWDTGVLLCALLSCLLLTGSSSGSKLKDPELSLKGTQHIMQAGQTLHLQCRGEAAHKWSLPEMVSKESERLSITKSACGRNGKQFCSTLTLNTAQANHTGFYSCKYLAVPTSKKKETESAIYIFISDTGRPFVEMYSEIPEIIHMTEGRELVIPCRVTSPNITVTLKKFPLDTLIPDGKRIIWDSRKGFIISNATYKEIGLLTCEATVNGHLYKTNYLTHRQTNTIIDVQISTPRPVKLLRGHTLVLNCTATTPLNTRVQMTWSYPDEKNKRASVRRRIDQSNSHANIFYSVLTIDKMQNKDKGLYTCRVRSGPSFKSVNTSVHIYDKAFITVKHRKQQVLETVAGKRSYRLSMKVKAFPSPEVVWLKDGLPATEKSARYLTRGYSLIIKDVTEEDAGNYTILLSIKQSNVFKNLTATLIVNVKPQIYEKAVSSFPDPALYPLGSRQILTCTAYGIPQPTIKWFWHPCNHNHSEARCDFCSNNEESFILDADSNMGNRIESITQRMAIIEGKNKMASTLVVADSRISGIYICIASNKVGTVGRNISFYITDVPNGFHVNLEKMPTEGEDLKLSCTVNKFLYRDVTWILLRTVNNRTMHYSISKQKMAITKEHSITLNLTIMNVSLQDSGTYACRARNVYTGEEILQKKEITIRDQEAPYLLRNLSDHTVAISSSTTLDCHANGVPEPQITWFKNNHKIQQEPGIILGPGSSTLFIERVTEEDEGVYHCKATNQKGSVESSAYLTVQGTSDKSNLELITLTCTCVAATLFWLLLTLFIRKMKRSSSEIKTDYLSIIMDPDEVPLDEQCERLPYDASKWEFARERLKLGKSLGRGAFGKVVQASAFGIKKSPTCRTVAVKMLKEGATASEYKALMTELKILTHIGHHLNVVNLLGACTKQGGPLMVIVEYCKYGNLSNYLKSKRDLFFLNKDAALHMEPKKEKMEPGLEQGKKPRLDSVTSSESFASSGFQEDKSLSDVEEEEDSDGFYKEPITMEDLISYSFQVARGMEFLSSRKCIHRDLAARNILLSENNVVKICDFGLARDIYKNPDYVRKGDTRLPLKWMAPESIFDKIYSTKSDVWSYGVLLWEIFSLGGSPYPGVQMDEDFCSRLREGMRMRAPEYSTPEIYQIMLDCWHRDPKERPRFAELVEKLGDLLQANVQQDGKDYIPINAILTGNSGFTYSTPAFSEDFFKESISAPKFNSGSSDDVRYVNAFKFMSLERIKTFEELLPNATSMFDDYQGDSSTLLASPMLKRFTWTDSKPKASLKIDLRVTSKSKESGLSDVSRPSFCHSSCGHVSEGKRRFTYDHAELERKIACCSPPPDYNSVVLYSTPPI
# Procedure, shortened: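 Kinase activity of recombinant human VEGFR1 was read by fluorescence after electrophoretic separation of product from substrate, 1 h post-dosing; initial duplicate single-point testing at 25 uM, followed by concentration-series follow-up, with DMSO as baseline.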
# [10] = target: human Vascular Endothelial Growth Factor Receptor 2 (VEGFR2), KDR (gene 3791) (UniProt P35968); assay: NVS_ENZ_hVEGFR2: NovaScreen (NVS) Enzymatic Assay for human Vascular Endothelial Growth Factor Receptor 2 (VEGFR2) (AID 2283230)
# Procedure, shortened: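 Cell-free recombinant VEGFR2 kinase, fluorescent substrate with electrophoretic mobility-shift separation; read 1 h after dosing. Screened at 25 uM in duplicate, hits to concentration-response up to 50 uM; loss-of-signal versus DMSO.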
# [11] = target: human Protein Tyrosine Phosphatase Receptor Type M (PTPRM), PTPRM (gene 5797) (UniProt P28827); assay: NVS_ENZ_hPTPRM: NovaScreen (NVS) Enzymatic Assay for human Protein Tyrosine Phosphatase Receptor Type M (PTPRM) (AID 2283215)
# Sequence of human Protein Tyrosine Phosphatase Receptor Type M (PTPRM), PTPRM (gene 5797) (P28827 whole entry, looked up): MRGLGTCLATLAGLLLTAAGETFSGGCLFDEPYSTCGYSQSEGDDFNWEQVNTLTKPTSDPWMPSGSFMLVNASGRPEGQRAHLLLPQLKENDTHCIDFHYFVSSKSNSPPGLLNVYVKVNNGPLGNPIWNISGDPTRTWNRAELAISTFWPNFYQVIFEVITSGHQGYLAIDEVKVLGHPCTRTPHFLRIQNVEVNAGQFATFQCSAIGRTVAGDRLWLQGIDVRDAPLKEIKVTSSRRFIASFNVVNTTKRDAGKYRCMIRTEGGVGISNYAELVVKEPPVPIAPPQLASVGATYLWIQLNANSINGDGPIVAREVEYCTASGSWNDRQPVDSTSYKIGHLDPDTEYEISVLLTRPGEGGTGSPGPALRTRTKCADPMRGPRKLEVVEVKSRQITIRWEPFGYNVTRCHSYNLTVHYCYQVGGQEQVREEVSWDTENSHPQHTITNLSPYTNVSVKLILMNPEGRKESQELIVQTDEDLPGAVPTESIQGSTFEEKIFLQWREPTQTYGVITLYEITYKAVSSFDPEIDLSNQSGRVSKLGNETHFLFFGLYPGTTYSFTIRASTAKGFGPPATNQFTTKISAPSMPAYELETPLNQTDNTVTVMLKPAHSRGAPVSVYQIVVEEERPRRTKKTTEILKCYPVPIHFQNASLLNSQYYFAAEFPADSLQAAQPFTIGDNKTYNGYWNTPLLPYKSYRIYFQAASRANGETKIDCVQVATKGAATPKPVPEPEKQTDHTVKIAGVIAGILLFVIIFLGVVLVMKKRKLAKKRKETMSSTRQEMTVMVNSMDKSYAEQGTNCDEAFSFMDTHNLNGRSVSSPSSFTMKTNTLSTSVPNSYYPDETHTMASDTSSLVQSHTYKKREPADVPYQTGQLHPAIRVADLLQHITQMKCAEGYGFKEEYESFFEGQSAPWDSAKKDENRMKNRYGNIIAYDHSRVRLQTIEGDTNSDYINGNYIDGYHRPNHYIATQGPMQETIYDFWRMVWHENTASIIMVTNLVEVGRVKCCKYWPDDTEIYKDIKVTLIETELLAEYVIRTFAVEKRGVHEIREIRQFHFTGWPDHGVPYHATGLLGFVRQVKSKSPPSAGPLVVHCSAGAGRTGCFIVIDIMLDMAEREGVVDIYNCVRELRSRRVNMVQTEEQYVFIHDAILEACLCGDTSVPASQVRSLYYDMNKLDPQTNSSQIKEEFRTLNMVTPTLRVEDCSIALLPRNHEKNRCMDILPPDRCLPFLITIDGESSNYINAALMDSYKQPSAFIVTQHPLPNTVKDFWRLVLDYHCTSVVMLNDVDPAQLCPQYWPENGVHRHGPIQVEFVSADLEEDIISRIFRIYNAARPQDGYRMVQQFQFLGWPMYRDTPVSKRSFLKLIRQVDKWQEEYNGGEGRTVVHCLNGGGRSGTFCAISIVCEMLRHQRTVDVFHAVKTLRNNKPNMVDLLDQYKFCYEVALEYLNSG
# Procedure, shortened: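 Read-out is fluorescence after electrophoretic separation of substrate and product, taken 1.33 h post-dosing with recombinant enzyme. Compounds screened at 25 uM in duplicate, then concentration series for actives; activity as signal loss relative to DMSO.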
# [12] = target: human Protein Tyrosine Phosphatase Receptor Type B (PTPRB), PTPRB (gene 5787) (UniProt P23467); assay: NVS_ENZ_hPTPRB: NovaScreen (NVS) Enzymatic Assay for human Protein Tyrosine Phosphatase Receptor Type B (PTPRB) (AID 2283211)
# Procedure, shortened: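 Recombinant human PTPRB with a fluorescent substrate, product separated by electrophoretic mobility shift; read 1 h after dosing. Primary screen in duplicate at 25 uM; actives then retested in concentration series; loss of signal versus DMSO.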
# [13] = target: human Protein Tyrosine Phosphatase Non-receptor Type 9 (PTPN9), PTPN9 (gene 5780) (UniProt P43378); assay: NVS_ENZ_hPTPN9: NovaScreen (NVS) Enzymatic Assay for human Protein Tyrosine Phosphatase Non-receptor Type 9 (PTPN9) (AID 2283209)
# Procedure, shortened: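 Sf9-expressed enzyme in a cell-free assay, fluorescence read 1.33 h after dosing with mobility-shift separation of substrate and product. Tested at 25 uM in duplicate, then up to 50 uM; signal loss versus DMSO.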
# [14] = target: Tyrosine-protein phosphatase non-receptor type 14 (Homo sapiens) (UniProt Q15678); assay: NVS_ENZ_hPTPN14: NovaScreen (NVS) Enzymatic Assay for human Protein Tyrosine Phosphatase Non-receptor Type 14 (PTPN14) (AID 2283206)
# Procedure, shortened: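 Fluorescent substrate turnover by recombinant human PTPN14 was measured 0.5 h after compound addition, with substrate and product separated by mobility shift. Single-point screening at 25 uM, then concentration-response up to 50 uM for chemicals meeting threshold (e.g., 30% inhibition).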
# [15] = target: human Protein Tyrosine Phosphatase Receptor Type F (PTPRF), PTPRF (gene 5792) (UniProt P10586); assay: NVS_ENZ_hPTPRF: NovaScreen (NVS) Enzymatic Assay for human Protein Tyrosine Phosphatase Receptor Type F (PTPRF) (AID 2283213)
# Procedure, shortened: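 Cell-free fluorescence enzyme assay with recombinant protein and substrate; product separated by electrophoretic mobility shift. Read 1 h after dosing, single 25 uM duplicate screen, then concentration-response up to 50 uM; loss of signal vs DMSO.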
# [16] = target: sheep Cyclooxygenase-2 (Cox2), PTGS2 (gene 443460) (UniProt P79208); assay: NVS_ENZ_oCOX2: NovaScreen (NVS) Enzymatic Assay for sheep Cyclooxygenase-2 (Cox2) (AID 2283231)
# Procedure, shortened: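 Compounds were first run at 25 uM in duplicate against tissue-extracted ovine COX-2; those passing a preset inhibition threshold went to singleton concentration-response testing with a 50 uM maximum. Read-out: absorbance at 0.66 hour.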
smiles,measurement,setting,value
Cc1cc(SC2=C(O)C[C@@](CCc3ccc(N)cc3)(C(C)C)OC2=O)c(C(C)(C)C)cc1CO,outcome,[1],inactive
c1ccc2occc2c1,outcome,[2],inactive
CC(C)OC(=O)C(C)(C)Oc1ccc(C(=O)c2ccc(Cl)cc2)cc1,AC50,[3],8.69 µM (active)
CCN(CC)CCOc1ccc(C(=C(Cl)c2ccccc2)c2ccccc2)cc1,AC50,[4],21 µM (active)
same,outcome,[3],inactive
same,outcome,[5],inactive
same,AC50,[6],9.71 µM (active)
same,AC50,[7],4.39 µM (active)
COC(=O)CCC(=O)OC,outcome,[1],inactive
same,outcome,[3],inactive
CC(C)c1cccc(C(C)C)c1,outcome,[8],inactive
CN(C)C(=O)NC1(c2ccccc2)CCN(CC[C@@]2(c3ccc(F)c(F)c3)CN(C(=O)c3ccccc3)CCO2)CC1,outcome,[2],inactive
same,outcome,[9],inactive
same,outcome,[6],inactive
same,outcome,[10],inactive
C=CCc1ccc(OC)c(OC)c1,outcome,[4],inactive
CCCCOC(=O)CCCCC(=O)OCCCC,outcome,[11],inactive
CCCCC(CC)CO (stereo unspecified),outcome,[12],inactive
CC1=C(C)S(=O)(=O)CCS1(=O)=O,outcome,[1],inactive
O=C(O)CC(O)(CC(=O)O)C(=O)O,outcome,[13],inactive
same,outcome,[5],inactive
O=C(Oc1ccccc1)c1cccc(C(=O)Oc2ccccc2)c1,outcome,[13],inactive
same,outcome,[8],inactive
same,outcome,[1],inactive
CC(COCC(C)OC(=O)c1ccccc1)OC(=O)c1ccccc1 (stereo unspecified),outcome,[2],inactive
CC(C)NCC(O)c1ccc(O)c(O)c1 (stereo unspecified),outcome,[14],inactive
CC(C)(O)c1ccc(CNC(=O)c2cccnc2Oc2ccc(F)cc2)cc1,outcome,[1],inactive
same,outcome,[6],inactive
CN(C)C(=O)NC1(c2ccccc2)CCN(CCC[C@]2(c3ccc(Cl)c(Cl)c3)CCCN(C(=O)c3ccccc3)C2)CC1,outcome,[15],inactive
same,outcome,[8],inactive
same,AC50,[4],1.69 µM (active)
same,outcome,[10],inactive
same,AC50,[16],4.73 µM (active)
Cc1occc(=O)c1O,outcome,[4],inactive
same,outcome,[10],inactive
same,AC50,[16],17.6 µM (active)
COc1ccc(OC(F)(F)F)cc1CN[C@H]1CCCN[C@H]1c1ccccc1,outcome,[14],inactive
same,outcome,[15],inactive
same,outcome,[11],inactive
same,outcome,[9],inactive
same,AC50,[6],15 µM (active)
same,outcome,[10],inactive
same,AC50,[7],11.6 µM (active)
O=C1NC(=O)C(c2ccccc2)(c2ccccc2)N1,outcome,[11],inactive
same,outcome,[3],inactive
same,outcome,[9],inactive
